Consider eleven compounds from PubChem BioAssay (EPA / NIEHS).

Where “and” joins values, the source holds several entries; their conditions need not be identical. Equal values may be shown once. Calls of active or inactive are those of the source. The calls were made as follows: active = hit-call score of the fitted dose curve at least 0.9, where 1 is the maximum; inactive = score below 0.9.

Read-out in this assay: Vascular cell adhesion molecule 1 (VCAM1), VCAM1 (gene 7412)
As to the kind of experiment: BSK_BF4T_VCAM1: BioMAP Diversity Plus: BF4T Assay for Vascular cell adhesion molecule 1 (VCAM1) Biomarker Activity (AID 2284249). The following applies: primary human bronchial epithelial cells with fibroblasts. Here is the method: BSK_BF4T is a cell-based, multiplexed-readout assay that uses bronchial epithelial cells and dermal fibroblasts, a human vascular primary cell, with measurements taken at 24 hours after chemical dosing in a microplate: 96-well plate.BSK_BF4T_VCAM1 is an assay component measured in the BSK_BF4T assay. It measures VCAM-1 antibody related to regulation of gene expression using ELISA technology.Data from the assay component BSK_BF4T_VCAM1 was analyzed at the endpoint, BSK_BF4T_VCAM1, in the positive analysis fitting direction relative to DMSO as the negative control and baseline of activity. Using a type of binding reporter, gain or loss-of-signal activity can be used to understand protein changes. To generalize the intended target to other relatable targets, this assay endpoint is annotated to the 'cell adhesion molecules' intended target family, where the subfamily is 'Immunoglobulin CAM'.
The levels of cell surface (or secreted, indicated by the prefix "s") biomarker endpoints were measured by ELISA. Overt cytotoxicity to cells in confluent adherent cultures (all systems other than the BT system) was assessed by measuring total protein levels using sulforhodamine B (SRB) staining in parallel cultures at the time of biomarker measurements, indicated as SRB endpoints. For proliferation assays for adherent cell types, individual cell types are cultured at sub-confluence and relative cell numbers quantified by SRB staining at time points optimized for each system (48 h: 3C and CASM3C systems; 72 h: BT and HDF3CGF systems; 96 h: SAg system). SRB was performed by staining cells with 0.1% SRB after fixation with 10% TCA and reading wells at 560 nm.Viability and proliferation of PBMC (T cells) was quantified by Alamar Blue reduction for the SAg and BT systems. For PBMC viability (referred to as PBMC Cytotoxicity within the assay endpoint names), cells were plated (75,000/well in a 96-well plate) and then chemical samples added for 1 h before addition of activators, SEB and TSST-1 (20 ng/mL final concentration each). Cells were incubated for 90 h. Then, Alamar Blue (20 uL/well) (Invitrogen, Cat DAL1100) was added for 6 h, and the plates were read with a fluorescence microplate reader at 546/580 nm (excitation/emission). For PBMC proliferation, cells were plated and activated as above but incubated for only 16 h prior to addition of Alamar Blue. Plates were read after 6 h.
As for `CN(Cc1cnc2nc(N)nc(N)c2n1)c1ccc(C(=O)N[C@@H](CCC(=O)O)C(=O)O)cc1`, the outcome was inactive. Take `O=C(O)C(F)(F)OC(F)(F)C(F)(F)OC(F)(F)C(F)(F)OC(F)(F)C(F)(F)C(F)(F)C(F)(F)F`: the AC50 (as a rule, the concentration at which the activity in the assay is half-maximal) is 7.4 µM (active) and 6.87 µM (active).

As to `CN(CCO)S(=O)(=O)C(F)(F)C(F)(F)C(F)(F)C(F)(F)C(F)(F)C(F)(F)C(F)(F)C(F)(F)F`, the result was inactive. As to `O=S(=O)(O)C(F)(F)C(F)(F)C(F)(F)C(F)(F)C(F)(F)C(F)(F)C(F)(F)C(F)(F)C(F)(F)C(F)(F)F`, the outcome was inactive. Turning to `O=P(O)(O)CCC(F)(F)C(F)(F)C(F)(F)C(F)(F)C(F)(F)C(F)(F)F`, the outcome was inactive.

On to `O=P(O)(O)CCC(F)(F)C(F)(F)C(F)(F)C(F)(F)C(F)(F)C(F)(F)C(F)(F)C(F)(F)F`, for which the outcome was inactive.

For the compound `O=C(O)CCC(F)(F)C(F)(F)C(F)(F)C(F)(F)C(F)(F)C(F)(F)F`, the result was inactive. In the case of `O=C(O)CCC(F)(F)C(F)(F)C(F)(F)C(F)(F)C(F)(F)F`, the result was inactive. Take `O=C(CC(=O)C(F)(F)C(F)(F)C(F)(F)F)c1cccs1`: the AC50 was 20.6 µM (active) and 19.3 µM (active). Regarding `C=CC(=O)OCCC(F)(F)C(F)(F)C(F)(F)C(F)(F)C(F)(F)C(F)(F)C(F)(F)C(F)(F)F`, the result was inactive.

On to `OCC(F)(F)C(F)(F)C(F)(F)C(F)(F)C(F)(F)C(F)(F)C(F)(F)C(F)(F)C(F)(F)C(F)(F)C(F)(F)F`, for which the result was inactive.
